Source: PubChem BioAssay
A selection: hits, their analogues and other compounds. The true share with any hit is near 2.8%.
ERa SRC1 pot = enhancers of ERα–SRC-1 coactivator binding, primary screen, biochemical, TR-FRET, ERα LBD, low estradiol; TR-FRET ERalpha-LBD/SRC-Cy5 coactivator binding, 2 h; 100 = basal binding, no effect; 86,000 tested, 1.3% active; coactivator binding (% of control), % at 25.6 µM; in the data active means activity above about 200%;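 further: binding measured in presence of low estradiol as agonist stimulus; 0% = peptide alone without receptor and 100% = receptor with peptide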
Smad3 inh = Smad3/FoxH1 peptide binding inhibitors, primary screen, biochemical, TR-FRET | TR-FRET Smad3/Dy647-FoxH1 peptide binding, europium anti-His | 88,000 tested, 0.29% active | inhibition, % at 25 µM | Mothers against decapentaplegic homolog 3 (Homo sapiens), P84022;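 active means compounds that reduce the energy-transfer binding signal between the protein and its labelled peptide by more than half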;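 further: 0% = Smad3 plus labelled peptide maximal FRET and 100% = peptide-only background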
Target sequence (P84022 whole entry, looked up): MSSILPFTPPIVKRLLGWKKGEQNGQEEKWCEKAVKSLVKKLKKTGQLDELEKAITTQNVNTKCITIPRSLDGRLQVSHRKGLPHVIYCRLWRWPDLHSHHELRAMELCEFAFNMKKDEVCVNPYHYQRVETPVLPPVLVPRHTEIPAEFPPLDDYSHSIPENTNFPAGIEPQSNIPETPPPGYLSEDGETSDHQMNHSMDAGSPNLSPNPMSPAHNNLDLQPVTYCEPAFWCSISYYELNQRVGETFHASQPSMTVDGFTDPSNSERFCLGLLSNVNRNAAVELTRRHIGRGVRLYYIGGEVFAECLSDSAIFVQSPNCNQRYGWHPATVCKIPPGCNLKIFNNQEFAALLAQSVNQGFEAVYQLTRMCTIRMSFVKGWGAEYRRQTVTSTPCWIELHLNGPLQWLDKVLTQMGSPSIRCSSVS
MRP-1 activ = H69AR viability gain despite doxorubicin, primary screen, MRP-1 activator project, H69AR cells, CellTiter-Glo. viability increase, % at 10 µM. viability rescue. 140,000 tested, 0.61% active;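 active means viability gain under doxorubicin at or above a set limit, the compound median plus 3 SD, cut at about 4.7% in these data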;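 further: MRP-1 overexpressing cells given doxorubicin 25 µM after compound pretreatment; 18-22 h compound pretreatment then 72 h with doxorubicin before readout; 0% = doxorubicin-only wells and 100% = vehicle-treated cells without doxorubicin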
ERb coact inh = inhibitors of ERβ-SRC1 coactivator interaction, primary screen, biochemical, TR-FRET, ERβ LBD, SRC-1 peptide. Estrogen receptor beta (Homo sapiens), Q92731. inhibition, % at 25.6 µM. TR-FRET ER-beta LBD / SRC1-Cy5 peptide binding; receptor agonist-loaded with 1 µM estradiol. 86,000 tested, 1.3% active;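 active means compounds whose percent inhibition of the receptor-coactivator binding signal exceeds about 50% in the single-dose screen, limit read from the data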;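 further: 0% = receptor plus peptide wells without compound and 100% = peptide-only wells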
MRP resist rev = reversal of MRP1-mediated doxorubicin resistance, primary screen, H69AR cells, doxorubicin co-treatment; H69AR cells + 2 uM doxorubicin, CellTiter-Glo, 72 h; differential viability (reversal), % at 10 µM; 85,000 tested, 0.04% active;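 active means viability drop by adding the cancer drug above about 55%, with treated viability meeting a 40% cutoff, limit read from the data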;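 further: viability without doxorubicin minus viability with 2 µM doxorubicin for each compound; larger differential means the compound sensitizes cells more to doxorubicin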
ERa coact inh = ERα–SRC-1 coactivator interaction inhibitors, primary screen, biochemical, TR-FRET, ERα LBD, estradiol-bound; inhibition, % at 25.6 µM; TR-FRET ER-alpha LBD / SRC-1 peptide; AID 629, 2007; 86,000 tested, 1.7% active; Estrogen receptor (Homo sapiens), P03372; in the data active means inhibition above about 50%;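 further: 0% = receptor plus peptide control and 100% = peptide only without receptor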
* hit, by the source's call; / = no result shown; [ ] = dose if it differs, or a comment.

SMILES | ERa SRC1 pot | Smad3 inh | MRP-1 activ | ERb coact inh | MRP resist rev | ERa coact inh
Cc1oc(-c2ccc(Cl)cc2)nc1CN1CCCC(C(=O)NCc2cccnc2)C1 (stereo not given) | 109 | -4 | -1 | 53* | -1 | -7
CC1(C)Cc2nc3sc4c(SCC(=O)NCc5ccccc5)ncnc4c3cc2CO1 | 431*[fluorescence artefact?] | -25 | -2 | 42 | -4 | 28
Cc1nc(-c2ccccc2)nc2[nH]c(-c3ccccc3)cc(=O)c12 | 334*[fluorescence artefact?] | 5 | -2 | 44 | -30 | 24
CC(c1ccccc1)N1CCn2c(nc3cc(NC(=O)c4cccs4)ccc32)C1 (stereo not given) | 81 | -2 | -5 | 3 | -1 | 0
CC(C)c1ccc(C(=O)CSc2ncn[nH]2)cc1 | 79 | 7 | 6.6* | -14 | 22 | -27
CCc1nnc2sc(-c3ccc(NC(=O)CSc4ccc(Cl)cc4)cc3)nn12 | 225*[fluorescence artefact?] | -136 | / | -2 | -3 | 31
O=S(=O)(c1ccc(N2CCN(S(=O)(=O)c3ccc4c(c3)OCCO4)CC2)nc1)N1CCCC1 | 275*[fluorescence artefact?] | 0 | -4 | 44 | 2 | 35
C=CCn1cnc2c(c1=O)c1nc3ccccc3nc1n2/N=C/c1cccc(OC)c1OC | 66 | 5 | / | -1 | 1 | 85*[fluorescence artefact?]
CN(C)CCCCN1CCc2c(n(C)c3ccccc23)C1=O | / | -5 | / | / | / | /
CSc1ncnc2c1ncn2[C@H]1O[C@@H](CO)[C@H](O)O[C@@H]1O | / | -4 | / | / | / | /
CCOc1cccc(-c2nnc3sc(-c4cc(OC)c(OC)c(OC)c4)nn23)c1 | 161 | -30 | -7 | 46 | -2 | 73*
O=C(NC(=S)Nc1ccccc1N1CCOCC1)c1ccc(-c2cccc(Cl)c2)o1 | / | / | 5.2* | / | / | /
CCNC(=O)c1oc2c(c1C)C(=O)CC(C)(C)C2 | 101 | 0 | 1 | -7 | 7 | 2
CC(C)COC(=O)C1[C@H]2C(=O)N(Cc3cccs3)C[C@]23C=C[C@H]1O3 (stereo not given in full) | 102 | -1 | 1 | 1 | 1 | -4
CC1(C)S[C@H]2[C@H](C(=O)O)N=C(Cc3ccccc3)N2[C@H]1C(=O)O | / | 10 | / | / | / | /
CCOC(=O)Nc1ccc(OC)cc1S(=O)(=O)N1CCCCC1 | 66 | 11 | -1 | 74*[fluorescence artefact?] | 4 | 74*[fluorescence artefact?]
O=C(O)CCCC(=O)Nc1cccc2cccnc12 | / | / | -1 | / | / | /
c1ccc(CN2CCC3(CC2)SSC2(CCN(Cc4ccccc4)CC2)SS3)cc1 | / | 20 | / | / | / | /
O=C1C(Cl)=C(Nc2ccc(S(=O)(=O)Nc3ccccn3)cc2)C(=O)c2ccccc21 | / | 99* | / | / | / | /
Cc1[nH]n(-c2ccc(S(=O)(=O)O)cc2)c(=O)c1N=Nc1ccccc1 | / | 8 | / | / | / | /
CC1(C)C([N+](=O)[O-])C(c2ccc(Cl)cc2)NC(c2ccc(Cl)cc2)C1[N+](=O)[O-] (stereo not given) | / | / | -2 | / | / | /
O=C1c2ccccc2C(=O)N1CC1c2ccccc2CCN1C(=O)C1CCCCC1 (stereo not given) | 85 | 18 | -1 | 3 | -3 | 2
O=C(c1ccc2c(c1)[nH]c(=S)n1c3ccccc3nc21)N1CCN(c2ncccn2)CC1 | 73 | 0 | 0 | -4 | 0 | 51*[fluorescence artefact?]
O=C(Nc1cccc(NC(=O)c2ccc(-c3ccc(Br)cc3)o2)c1)c1ccco1 | 108 | 10 | -2 | 22 | 9 | 71*[fluorescence artefact?]
Cc1ccc(-c2nnn(CC(=O)Nc3ccc4nn(-c5ccccc5)nc4c3)n2)o1 | 155 | 5 | 2 | 39 | / | 58*
SMILES | ERa SRC1 pot | Smad3 inh | MRP-1 activ | ERb coact inh | MRP resist rev | ERa coact inh
O[C@H]([C@H](O)[C@@H](O)c1nc2ccccc2[nH]1)[C@@H](O)c1nc2ccccc2[nH]1 | / | 27 | / | / | / | /
C[N+](C)(C)c1ncnc2c1ncn2[C@@H]1CCCCO1 | / | 8 | / | / | / | /
CCOC(=O)c1ccc(Oc2nc(NC(C)(C)C)nc(N(C)C)n2)cc1 | 157 | 0 | 7.0* | -2 | -5 | -8
Cc1ccc(/S(C)=N/S(=O)(=O)c2ccc(C)cc2)cc1 (stereo not given) | / | / | -3 | / | / | /
O=C1[C@@H]2[C@H](Cc3ccc(O)cc3)N[C@]3(C(=O)Nc4ccccc43)[C@@H]2C(=O)N1c1ccc(F)cc1 | 101 | 2 | 5.7* | -6 | 11 | -5
Nc1ccc(N2CCCCCC2)cc1 | 16 | 8 | -5 | 93*[fluorescence artefact?] | -3 | 97*[fluorescence artefact?]
